# Shiga toxin inh: Shiga toxin inhibition; Vero cells, Shiga toxin protein synthesis inhibition reporter; hit rate 9.2% among 290,000; inhibition, % at 38.7 µM; in the data active = inhibition mostly above about 28%, no sharp cut-off; inactive = mostly below about 43%; note: 0% is about no effect
# CHX counter: counter-screen for Shiga toxin inhibitors: cycloheximide protein synthesis inhibition. max response, %. cell reporter, cycloheximide protein synthesis inhibition counterscreen. hit rate 12% among 300,000. AID 2314; in the data active = max response mostly above about 13%, no sharp cut-off; inactive = mostly below about 14%; note: read at 38.3 µM for the half of the compounds with a filed dose; 0% is about no effect
# RE007 growth inh: less growth of the S. pombe RE007 Vpr strain. hit rate 0.21% among 360,000. Potency, µM (series often up to 92.2 µM), inactives show at the highest dose activity change, negative = less growth, actives largely listed as inhibitors. S. pombe RE007 Vpr strain, BacTiter-Glo ATP luminescence, 24 h; active = well fitted falling curve with a large enough effect; inconclusive = small, poorly fitted or top-dose-only effect; inactive = no such curve, though single readings can be large or run the other way; note: potency is the fitted concentration of half-maximal effect; % is set by controls: 0 for no effect and ±100 for the full control effect; nearly all actives have a fitted effect of over 50% in size
#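 Fission yeast strain RE007, carrying one chromosomally integrated HIV-1 vpr copy, was seeded at OD 0.01 in PMG+AL medium with 23 nL pinned compound. After 24 h at 30 °C and 99% humidity, viability was read by BacTiter-Glo luminescence.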
# TbPYK inhibitor: inhibitors of Trypanosoma brucei pyruvate kinase. Q57TT1. TbPYK enzyme, Kinase-Glo Plus ATP luminescence, 45 min. Potency, µM (doses to about 76.8 µM), without a hit: top-dose activity, negative = inhibition, actives largely listed as inhibitors. hit rate 0.12% among 410,000; note: potency is the fitted concentration of half-maximal effect; % is set by controls: 0 for no effect and ±100 for the full control effect; nearly all actives have a fitted effect of over 50% in size
#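 Glycolytic pyruvate kinase of T. brucei was incubated with substrate, test compound and 130 uM ADP for 45 minutes at room temperature. Luminescent Kinase-Glo Plus signal was measured after 10 minutes.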
# FBPA Giardia inh: blocks Giardia fructose-bisphosphate aldolase activity; hit rate 0.71% among 290,000; Potency, µM (highest dose often 59.6 µM), for inactives: at the top dose activity, negative = inhibition, actives largely listed as inhibitors; purified Giardia FBPA; A8B2U2; AID 2451; note: potency is the fitted concentration of half-maximal effect; % is set by controls: 0 for no effect and ±100 for the full control effect; nearly all actives have a fitted effect of over 55% in size
# Target sequence (A8B2U2 whole entry, looked up): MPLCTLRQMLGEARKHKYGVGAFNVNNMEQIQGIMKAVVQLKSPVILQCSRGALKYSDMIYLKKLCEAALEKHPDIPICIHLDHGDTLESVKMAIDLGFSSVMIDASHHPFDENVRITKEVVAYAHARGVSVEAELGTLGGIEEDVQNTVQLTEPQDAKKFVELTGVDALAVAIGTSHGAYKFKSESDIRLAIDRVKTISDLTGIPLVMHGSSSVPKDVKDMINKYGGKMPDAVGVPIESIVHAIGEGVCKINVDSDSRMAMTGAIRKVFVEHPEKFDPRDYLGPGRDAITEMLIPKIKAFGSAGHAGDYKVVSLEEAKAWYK
#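 Giardia FBPA (40 nM reagent) was preincubated 10 min at RT with compound (up to 57.5 uM final), then substrate plus GAPDH/TPI/NAD/arsenate coupling system with diaphorase/resazurin was added; resorufin fluorescence (525/598 nm) was read after 20 min.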
# LmPK inhibitor: blocks Leishmania mexicana pyruvate kinase activity; Q27686; purified LmPK, Kinase-Glo ATP luminescence, 1 h; Potency, µM (titrated, usually from 57.5 µM), without a hit: at the top dose activity change, negative = inhibition, actives largely listed as inhibitors; hit rate 0.37% among 290,000; AID 1721; note: potency is the fitted concentration of half-maximal effect; % is set by controls: 0 for no effect and ±100 for the full control effect
#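 qHTS format; LmPK 0.1 nM; substrates PEP 0.5 mM and ADP 0.1 mM. One-hour room-temperature incubation, then coupled luciferase luminescence; 0.5 nM enzyme wells mark activation.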
# * hit, by the source's call; u = inconclusive; x = no result given; + = active, no number; [ ] = remark or other dose. Only a selection was taken, and hits are over-represented in it overall. Unless noted, calls come from the whole dose curve; as a rule, active = well fitted curve in the direction sought with a large enough effect; inconclusive = small, poorly fitted or top-dose-only effect, or another doubt; inactive = no such curve, though single readings can be large; an effect the other way counts as inactive or inconclusive.
SMILES,Shiga toxin inh,CHX counter,RE007 growth inh,TbPYK inhibitor,FBPA Giardia inh,LmPK inhibitor
Cc1cccc(C(=O)OCc2cncs2)c1,53.4,33.1*,30.3%,3.3%,3.7%,-4.5%
Cc1ccc(CNC(=O)c2ccc3nc(SCc4ccc(F)cc4)[nH]c3c2)cc1,x,x,x,3.1%,x,x
COc1ccc(C(=O)Nc2ccc(N3CCOCC3)cc2)cc1OC,35.0,-1.3,u,-30.9%,-15.1%,15.8µM*
O=C(CCc1ccccc1)NCc1nc2cccnc2n1Cc1ccc(F)cc1,x,x,x,0.0%,x,x
CC1(C)CN=C(N(C(=O)Nc2ccccc2)c2ccccc2F)S1,61.7*,16.6*,-6.4%,-0.3%,0.3%,-0.5%
Oc1oc(-c2ccccc2)nc1C=NCc1ccccc1,118.7*,60.8*,-7.5%,-3.5%,-9.5%,-0.3%
S=C(NCCc1ccccc1)N/N=C/c1ccccc1Cl,-10.3,10.8*,-17.0%,-1.8%,6.0%,6.0%
O=C(c1ccc(F)cc1Cl)N1CCN(S(=O)(=O)c2cccs2)CC1,-7.9,-2.2,-4.3%,3.3%,-1.2%,-0.3%
O=S(=O)(NC1CCCC1)c1ccc(F)cc1F,x,x,14.8%,-9.8%,x,x
COc1ccccc1-c1cc(C(=O)Nc2c(F)cc(F)cc2Br)no1,-4.0,5.1,12.0%,2.2%,1.0%,7.0%
COC(=O)C[C@@H]1C[C@@H]2c3cc(NS(=O)(=O)c4ccccc4)ccc3O[C@@H]2[C@@H](CO)O1,x,x,10.4%,-13.1%,x,x
C/C(=N\NC(=O)c1ccn(C)n1)c1cccc(NC(=O)c2ccc(C)s2)c1,77.1*,31.9*,-5.7%,2.1%,-5.8%,0.4%
COc1ccc(N/N=C(/C)c2cnnc(-c3ccccc3)n2)cc1,30.4,1.6,8.6%,-1.2%,-0.2%,-2.0%
O=[N+]([O-])c1ccc(S(=O)(=O)N/N=C/c2ccco2)cc1,-25.9,-4.4,23.8%,-0.3%,0.5%,10.4%
Brc1ccc(-c2nnc3sc(CN4CCc5ccccc5C4)cn23)cc1,x,x,5.2%,6.4%,x,x
Oc1ccccc1Nc1nc2ccccc2n2nnnc12,x,x,x,3.7%,x,x
C=CCC1(C)OC=Cc2nc3cc(Cl)c(Cl)cc3nc21 (configuration not stated),x,x,x,x,-1.1%[12.9 µM],x
COc1cc(NC(=O)CCc2c(C)nc3nc(-c4cc(OC)cc(OC)c4)nn3c2C)cc(OC)c1,x,x,x,-4.9%,x,x
CCOc1ccc(CNC(=O)c2cccc(NC(=O)N3CCSc4ncccc43)c2)cc1OC,x,x,x,2.7%[15.4 µM],x,x
O=C(Nc1nc(=O)c2ccccc2s1)c1ccc(F)cc1,49.8*,14.6*,-6.1%,-10.1%,u,-10.3%
C/C(=N\NC(=O)c1ccccc1O)c1cccc(NC(=O)c2ccccc2)c1,41.8*,19.0*,-1.1%,7.6%,-4.2%,-0.3%
COc1cccc(C(=O)NCCS(=O)(=O)N2CCN(C(=O)c3ccco3)CC2)c1,x,x,3.8%,5.9%,x,x
CCN(C(=O)COC(=O)c1cc(-c2ccc3cc(OC)ccc3c2)nc2ccccc12)C1CCS(=O)(=O)C1 (configuration not stated),43.2*,29.9*,x,x,-0.3%,-7.0%
Cc1nn(C)cc1/C=N/NC(=S)Nc1ccc(Cl)cc1Cl,+,12.3*,-0.9%,-3.3%,-6.1%,4.6%
N/C(=N/OC(=O)c1ccccc1Cl)c1nonc1N,90.1*,38.1*,28.2µM*,u,-5.9%,0.6%[11.5 µM]
SMILES,Shiga toxin inh,CHX counter,RE007 growth inh,TbPYK inhibitor,FBPA Giardia inh,LmPK inhibitor
COc1ccc(N=C2C(=Nc3ccc(OC)cc3)N(c3ccc(OC)cc3)C(=S)N2C(=O)c2ccc(OC)cc2)cc1,41.7*,14.3*,-15.9%,-13.4%,2.5%,-2.5%
CCOC(=O)c1ccc(N2CCOCC2)c(NC(=O)c2c(-c3ccccc3)noc2C)c1,10.3,0.5,-13.1%,-0.3%,1.2%,4.2%
COc1ccc(OC)c(-c2cc(C(=O)N/N=C(\C)c3cccnc3)c3ccccc3n2)c1,-8.2,1.1,-7.9%,10.3%,-7.7%,6.6%
O=C(Nc1ccc(C(=O)N2CCCC2)cc1)c1ccccc1Br,35.2,10.6*,-0.2%,0.6%,x,-9.9%
CCC/C=C1/CCCOC(C(=O)NCC2CC2)(C(F)(F)F)C1 (configuration not stated),-12.2,-6.3,x,x,1.1%,x
COc1ccc(-c2nc(SC)n(S(=O)(=O)c3ccccc3)n2)cc1,96.0*,27.9*,-6.2%,-3.3%,2.4%,-0.7%

# Bioassay records: PubChem, National Center for Advancing Translational Sciences (NCATS)
